PubChem BioAssay AID1159580 (chemical genetic matrix, 2015)
Several values for one entry are separate records, joined by “and”; a condition that tells them apart may be missing. Equal values may be shown once. The whole screen tested about 5,500 compounds, of which about 2,000 (36%) were called active. Not shown: some 18% with an inconclusive outcome. Rule as the data show it: active = normalized growth mostly below about 0.91 (no sharp cut-off); inconclusive = no clear call, values can overlap the other calls; inactive = mostly above about 0.92. The list shows a part of the results.

Assay: chemical genetic growth profiling, strain panel (AID 1159580);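 also: tested at 20 µM; growth read once vehicle control cultures reached saturation at 30 °C; 1 = growth at the plate median or of vehicle wells; lower values mean less growth of the strain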
Conditions: S. cerevisiae deletion strains, growth OD

Measured: normalized growth

CC(=O)OC(C)(C)[C@@H]1Cc2cc3ccc(=O)oc3cc2O1
inactive: locus YAL021C, strain ccr4, stronger effect = lower value 1.01 | locus YAL026C, strain drs2, stronger effect = lower value 0.984 | locus YAL030W, strain snc1, stronger effect = lower value 0.963 | locus YBL061C, strain skt5, stronger effect = lower value 0.969 | locus YBR009C, strain hhf1, stronger effect = lower value 0.909 | locus YBR021W, strain FUR4, stronger effect = lower value 0.99 | locus YBR023C, strain chs3, stronger effect = lower value 0.972 | locus YBR171W, strain sec66, stronger effect = lower value 0.968 | locus YBR229C, strain ROT2, stronger effect = lower value 1 | locus YBR231C, strain swc5, stronger effect = lower value 0.968 | locus YBR279W, strain paf1, stronger effect = lower value 0.975 | locus YCL011C, strain gbp2, stronger effect = lower value 0.954 | locus YCL016C, strain dcc1, stronger effect = lower value 0.977 | locus YCL029C, strain bik1, stronger effect = lower value 1.01 | locus YCL061C, strain MRC1, stronger effect = lower value 0.978 | locus YCL069W, strain vba3, stronger effect = lower value 0.963 | locus YCR088W, strain abp1, stronger effect = lower value 0.982 | locus YDL005C, strain med2, stronger effect = lower value 0.977 | locus YDL035C, strain GPR1, stronger effect = lower value 1.01 | locus YDL040C, strain nat1, stronger effect = lower value 0.968 | locus YDL074C, strain BRE1, stronger effect = lower value 1.03 | locus YDL101C, strain DUN1, stronger effect = lower value 0.999 | locus YDL185W, strain tfp1, stronger effect = lower value 1 | locus YDL192W, strain arf1, stronger effect = lower value 0.989 | locus YDR001C, strain nth1, stronger effect = lower value 0.965 | locus YDR069C, strain doa4, stronger effect = lower value 0.962 | locus YDR101C, strain arx1, stronger effect = lower value 1.01 | locus YDR137W, strain rgp1, stronger effect = lower value 0.992 | locus YDR150W, strain NUM1, stronger effect = lower value 1.01 | locus YDR159W, strain sac3, stronger effect = lower value 0.936 | locus YDR162C, strain NBP2, stronger effect = lower value 1 | locus YDR195W, strain ref2 0.959 | locus YDR297W, strain sur2, stronger effect = lower value 0.972 | locus YDR318W, strain mcm21, stronger effect = lower value 0.991 | locus YDR334W, strain swr1, stronger effect = lower value 0.972 | locus YDR335W, strain msn5, stronger effect = lower value 0.992 | locus YDR388W, stronger effect = lower value 1 | locus YDR392W, strain spt3, stronger effect = lower value 0.789 | locus YDR502C, strain sam2, stronger effect = lower value 1.01 | locus YEL003W, strain gim4, stronger effect = lower value 0.968 | locus YEL037C, strain rad23, stronger effect = lower value 0.965 | locus YEL061C, strain CIN8 (second series), stronger effect = lower value 0.97 | locus YEL061C, strain CIN8, stronger effect = lower value 1 | locus YER015W, strain faa2, stronger effect = lower value 0.989 | locus YER016W, strain bim1, stronger effect = lower value 0.982 | locus YER110C, stronger effect = lower value 0.995 | locus YER111C, strain swi4, stronger effect = lower value 0.974 | locus YER155C, strain BEM2 (second series), stronger effect = lower value 0.94 | locus YER155C, strain BEM2, stronger effect = lower value 0.999 | locus YER167W, strain BCK2, stronger effect = lower value 0.998 | locus YFR010W, strain ubp6, stronger effect = lower value 0.969 | locus YGL078C, strain dbp3, stronger effect = lower value 1.02 | locus YGL086W, strain mad1, stronger effect = lower value 1.01 | locus YGL167C, strain pmr1, stronger effect = lower value 0.949 | locus YGL173C, strain kem1, stronger effect = lower value 0.961 | locus YGL227W, strain vid30, stronger effect = lower value 0.966 | locus YGL240W, strain doc1, stronger effect = lower value 0.96 | locus YGL248W, strain PDE1, stronger effect = lower value 0.997 | locus YGL253W, strain hxk2, stronger effect = lower value 0.985 | locus YGR135W, strain pre9, stronger effect = lower value 0.989 | locus YGR229C, strain SMI1, stronger effect = lower value 1.04 | locus YGR252W, strain gcn5, stronger effect = lower value 0.916 | locus YHR013C, strain ard1, stronger effect = lower value 0.92 | locus YHR027C, strain rpn1, stronger effect = lower value 0.984 | locus YHR030C, strain SLT2, stronger effect = lower value 0.998 and 0.969 | locus YHR079C, strain IRE1 (second series), stronger effect = lower value 1 | locus YHR079C, strain IRE1, stronger effect = lower value 0.978 | locus YHR094C, strain hxt1, stronger effect = lower value 1.01 | locus YHR129C, strain ARP1, stronger effect = lower value 0.996 | locus YHR142W, strain chs7, stronger effect = lower value 0.993 | locus YHR200W, strain rpn10, stronger effect = lower value 0.989 | locus YIL066C, strain RNR3, stronger effect = lower value 1.01 | locus YIL073C, strain SPO22, stronger effect = lower value 1.04 | locus YIL125W, strain kgd1, stronger effect = lower value 1.02 | locus YIR030C, strain dcg1, stronger effect = lower value 0.997 | locus YJL092W, strain hpr5, stronger effect = lower value 0.986 | locus YJL095W, strain BCK1 (second series), stronger effect = lower value 0.983 | locus YJL095W, strain BCK1, stronger effect = lower value 1.01 and 1.05 | locus YJL115W, strain asf1, stronger effect = lower value 0.983 | locus YJL129C, strain trk1, stronger effect = lower value 0.981 | locus YJL134W, strain LCB3, stronger effect = lower value 1.01 | locus YJL154C, strain vps35, stronger effect = lower value 0.966 | locus YJL164C, strain tpk1, stronger effect = lower value 0.996 | locus YJL166W, strain qcr8, stronger effect = lower value 0.979 | locus YJL168C, strain set2, stronger effect = lower value 1 | locus YJL187C, strain SWE1 (second series), stronger effect = lower value 1 | locus YJL187C, strain SWE1, stronger effect = lower value 0.971 | locus YJR043C, strain POL32, stronger effect = lower value 0.991
